From publication PMC11006913
Residue numbers refer to the chain shown, from its start.

Legend:
Assay in all cases: PBM; 200 nM protein, PBS
Settings in all cases: dsDNA, one strand shown
HOXC9 [1] = biological target: HOXC9 (Homo sapiens, UniProt P31274 178-260, K195R)
HOXC9 [2] = biological target: HOXC9 (Homo sapiens, UniProt P31274 178-260)
HOXC9 [3] = biological target: HOXC9 (Homo sapiens, UniProt P31274 178-260, R193K)
HOXA2 [4] = biological target: HOXA2 (Homo sapiens, UniProt O43364 129-215, R185K)
HOXA2 (Homo sapiens, UniProt O43364 129-215, R185K), sequence (O43364 129-215 R185K): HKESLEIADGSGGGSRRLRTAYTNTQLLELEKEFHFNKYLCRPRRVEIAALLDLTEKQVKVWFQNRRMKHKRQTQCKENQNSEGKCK

VAX1 = VAX1 (Homo sapiens, UniProt Q5SQQ9 86-172)
VAX1, sequence (Q5SQQ9 86-172): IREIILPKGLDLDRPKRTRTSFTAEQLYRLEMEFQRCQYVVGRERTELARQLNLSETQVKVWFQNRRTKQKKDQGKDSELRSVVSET

HOXC9 [5] = biological target: HOXC9 (Homo sapiens, UniProt P31274 178-260, R222W)
HOXC9 (Homo sapiens, UniProt P31274 178-260, R222W), sequence (P31274 178-260 R222W): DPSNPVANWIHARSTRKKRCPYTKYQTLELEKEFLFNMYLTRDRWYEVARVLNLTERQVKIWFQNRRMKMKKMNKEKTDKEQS

HOXA2 [6] = biological target: HOXA2 (Homo sapiens, UniProt O43364 129-215, Y150S)
HOXA2 (Homo sapiens, UniProt O43364 129-215, Y150S), sequence (O43364 129-215 Y150S): as the sequence (O43364 129-215 R185K) above, with Y22S, K57R counted along it

HOXA2 [7] = biological target: HOXA2 (Homo sapiens, UniProt O43364 129-215)
HOXA2 (Homo sapiens, UniProt O43364 129-215), sequence (O43364 129-215): as the sequence (O43364 129-215 R185K) above, with K57R counted along it

HOXB6 = HOXB6 (Homo sapiens, UniProt P17509 132-218)
HOXB6, sequence (P17509 132-218): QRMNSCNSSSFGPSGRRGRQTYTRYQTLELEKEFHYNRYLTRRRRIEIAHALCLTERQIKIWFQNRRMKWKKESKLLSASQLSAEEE

VENTX = biological target: T1, VENTX (Homo sapiens, UniProt O95231 78-163)
T1 sequence: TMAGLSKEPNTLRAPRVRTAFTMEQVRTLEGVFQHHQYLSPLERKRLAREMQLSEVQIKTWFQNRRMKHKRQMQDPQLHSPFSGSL

HOXA7 [8] = biological target: HOXA7 (Homo sapiens, UniProt P31268 116-202)
HOXA7 (Homo sapiens, UniProt P31268 116-202), sequence (P31268 116-202): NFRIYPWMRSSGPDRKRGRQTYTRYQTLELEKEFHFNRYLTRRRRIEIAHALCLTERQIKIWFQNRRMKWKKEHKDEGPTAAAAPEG

PAX4 [9] = biological target: T2, PAX4 (Homo sapiens, UniProt O43316 9-242, R200K)
T2 sequence: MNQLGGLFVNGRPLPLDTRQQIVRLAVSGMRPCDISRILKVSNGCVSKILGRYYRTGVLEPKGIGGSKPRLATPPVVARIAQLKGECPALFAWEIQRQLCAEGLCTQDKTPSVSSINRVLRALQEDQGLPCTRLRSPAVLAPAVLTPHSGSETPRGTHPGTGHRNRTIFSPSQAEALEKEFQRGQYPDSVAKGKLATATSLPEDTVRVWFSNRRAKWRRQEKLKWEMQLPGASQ

PAX4 [10] = biological target: T3, PAX4 (Homo sapiens, UniProt O43316 9-242)
T3 sequence: T2 sequence with K192R

PAX4 [11] = biological target: T4, PAX4 (Homo sapiens, UniProt O43316 9-242, R227W)
T4 sequence: T2 sequence with K192R, R219W

HOXA7 [12] = biological target: HOXA7 (Homo sapiens, UniProt P31268 116-202, W177C)
HOXA7 (Homo sapiens, UniProt P31268 116-202, W177C), sequence (P31268 116-202 W177C): as the sequence (P31268 116-202) above, with W62C counted along it

HOXB9 [13] = biological target: HOXB9 (Homo sapiens, UniProt P17482 171-250, T197M)
HOXB9 (Homo sapiens, UniProt P17482 171-250, T197M), sequence (P17482 171-250 T197M): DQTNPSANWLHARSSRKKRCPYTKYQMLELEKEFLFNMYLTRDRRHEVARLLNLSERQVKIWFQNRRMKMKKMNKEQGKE

HOXB9 [14] = biological target: HOXB9 (Homo sapiens, UniProt P17482 171-250)
HOXB9 (Homo sapiens, UniProt P17482 171-250), sequence (P17482 171-250): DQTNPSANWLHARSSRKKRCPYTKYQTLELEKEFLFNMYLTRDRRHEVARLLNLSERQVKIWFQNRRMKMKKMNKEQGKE

HOXC10 = HOXC10 (Homo sapiens, UniProt Q9NYD6 254-340, K271E)
HOXC10, sequence (Q9NYD6 254-340 K271E): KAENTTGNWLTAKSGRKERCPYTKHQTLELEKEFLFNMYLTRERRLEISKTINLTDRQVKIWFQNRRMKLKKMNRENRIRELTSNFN

HOXB9 [15] = biological target: HOXB9 (Homo sapiens, UniProt P17482 171-250, R186Q)
HOXB9 (Homo sapiens, UniProt P17482 171-250, R186Q), sequence (P17482 171-250 R186Q): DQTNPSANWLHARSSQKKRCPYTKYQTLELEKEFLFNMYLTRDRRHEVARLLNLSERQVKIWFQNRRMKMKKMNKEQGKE

HOXC9 (Homo sapiens, UniProt P31274 178-260, K195R), sequence (P31274 178-260 K195R): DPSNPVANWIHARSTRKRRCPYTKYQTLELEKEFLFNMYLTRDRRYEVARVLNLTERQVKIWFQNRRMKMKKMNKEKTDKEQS
HOXC9 (Homo sapiens, UniProt P31274 178-260, R193K), sequence (P31274 178-260 R193K): as the sequence (P31274 178-260 R222W) above, with R16K, W45R counted along it
HOXC9 (Homo sapiens, UniProt P31274 178-260), sequence (P31274 178-260): as the sequence (P31274 178-260 R222W) above, with W45R counted along it

Sequence: GTCAATTA
- binding signal (HOXC9 [1]): 11.9 upbm affinity estimate (log intensity, higher = more binding, comparable within an allelic series)
- binding signal (HOXC9 [2]): 12 upbm affinity estimate (log intensity, higher = more binding, comparable within an allelic series)
- binding signal (HOXC9 [3]): 11.9 upbm affinity estimate (log intensity, higher = more binding, comparable within an allelic series)
- binding signal (HOXA2 [4]): 13.2 upbm affinity estimate (log intensity, higher = more binding, comparable within an allelic series)
- binding signal (VAX1): 13.3 upbm affinity estimate (log intensity, higher = more binding, comparable within an allelic series)
- binding signal (HOXC9 [5]): 10.7 upbm affinity estimate (log intensity, higher = more binding, comparable within an allelic series)
- binding signal (HOXA2 [6]): 10.7 upbm affinity estimate (log intensity, higher = more binding, comparable within an allelic series)
- binding signal (HOXA2 [7]): 12.3 upbm affinity estimate (log intensity, higher = more binding, comparable within an allelic series)
- binding signal (HOXB6): 11.7 upbm affinity estimate (log intensity, higher = more binding, comparable within an allelic series)

Sequence: CTAATTAG
- binding signal (VENTX): 13.5 upbm affinity estimate (log intensity, higher = more binding, comparable within an allelic series)
- binding signal (HOXA7 [8]): 11.9 upbm affinity estimate (log intensity, higher = more binding, comparable within an allelic series)
- binding signal (PAX4 [9]): 12.5 upbm affinity estimate (log intensity, higher = more binding, comparable within an allelic series)
- binding signal (PAX4 [10]): 13 upbm affinity estimate (log intensity, higher = more binding, comparable within an allelic series)
- binding signal (HOXA2 [4]): 14.3 upbm affinity estimate (log intensity, higher = more binding, comparable within an allelic series)
- binding signal (VAX1): 14.1 upbm affinity estimate (log intensity, higher = more binding, comparable within an allelic series)
- binding signal (PAX4 [11]): 11.7 upbm affinity estimate (log intensity, higher = more binding, comparable within an allelic series)
- binding signal (HOXA2 [6]): 10.9 upbm affinity estimate (log intensity, higher = more binding, comparable within an allelic series)
- binding signal (HOXA7 [12]): 8.87 upbm affinity estimate (log intensity, higher = more binding, comparable within an allelic series)
- binding signal (HOXA2 [7]): 13.4 upbm affinity estimate (log intensity, higher = more binding, comparable within an allelic series)
- binding signal (HOXB6): 12.2 upbm affinity estimate (log intensity, higher = more binding, comparable within an allelic series)

Sequence: GGCAATTA
- binding signal (HOXB9 [13]): 10.2 upbm affinity estimate (log intensity, higher = more binding, comparable within an allelic series)
- binding signal (HOXC9 [1]): 12.6 upbm affinity estimate (log intensity, higher = more binding, comparable within an allelic series)
- binding signal (VENTX): 12.5 upbm affinity estimate (log intensity, higher = more binding, comparable within an allelic series)
- binding signal (HOXA7 [8]): 11.7 upbm affinity estimate (log intensity, higher = more binding, comparable within an allelic series)
- binding signal (HOXB9 [14]): 11.8 upbm affinity estimate (log intensity, higher = more binding, comparable within an allelic series)
- binding signal (HOXC9 [3]): 12.5 upbm affinity estimate (log intensity, higher = more binding, comparable within an allelic series)
- binding signal (HOXA2 [4]): 13.3 upbm affinity estimate (log intensity, higher = more binding, comparable within an allelic series)
- binding signal (HOXC10): 12 upbm affinity estimate (log intensity, higher = more binding, comparable within an allelic series)
- binding signal (VAX1): 12.9 upbm affinity estimate (log intensity, higher = more binding, comparable within an allelic series)
- binding signal (HOXB9 [15]): 11.5 upbm affinity estimate (log intensity, higher = more binding, comparable within an allelic series)
- binding signal (HOXA2 [6]): 10.8 upbm affinity estimate (log intensity, higher = more binding, comparable within an allelic series)
- binding signal (HOXA7 [12]): 8.77 upbm affinity estimate (log intensity, higher = more binding, comparable within an allelic series)
- binding signal (HOXA2 [7]): 12.5 upbm affinity estimate (log intensity, higher = more binding, comparable within an allelic series)
- binding signal (HOXB6): 12.2 upbm affinity estimate (log intensity, higher = more binding, comparable within an allelic series)

Sequence: AGCAATTA
- binding signal (HOXB9 [13]): 9.96 upbm affinity estimate (log intensity, higher = more binding, comparable within an allelic series)
- binding signal (VENTX): 12.4 upbm affinity estimate (log intensity, higher = more binding, comparable within an allelic series)
- binding signal (HOXA7 [8]): 11.7 upbm affinity estimate (log intensity, higher = more binding, comparable within an allelic series)
- binding signal (HOXA2 [4]): 13.3 upbm affinity estimate (log intensity, higher = more binding, comparable within an allelic series)
- binding signal (HOXC10): 11.8 upbm affinity estimate (log intensity, higher = more binding, comparable within an allelic series)
- binding signal (VAX1): 12.9 upbm affinity estimate (log intensity, higher = more binding, comparable within an allelic series)
- binding signal (HOXA2 [6]): 10.8 upbm affinity estimate (log intensity, higher = more binding, comparable within an allelic series)
- binding signal (HOXA7 [12]): 8.7 upbm affinity estimate (log intensity, higher = more binding, comparable within an allelic series)
- binding signal (HOXA2 [7]): 12.5 upbm affinity estimate (log intensity, higher = more binding, comparable within an allelic series)
- binding signal (HOXB6): 12 upbm affinity estimate (log intensity, higher = more binding, comparable within an allelic series)

Sequence: ACTAATTA
- binding signal (HOXB9 [13]): 10.1 upbm affinity estimate (log intensity, higher = more binding, comparable within an allelic series)
- binding signal (HOXC9 [1]): 12.5 upbm affinity estimate (log intensity, higher = more binding, comparable within an allelic series)
- binding signal (VENTX): 13.3 upbm affinity estimate (log intensity, higher = more binding, comparable within an allelic series)
- binding signal (HOXA7 [8]): 12.1 upbm affinity estimate (log intensity, higher = more binding, comparable within an allelic series)
- binding signal (PAX4 [9]): 12.2 upbm affinity estimate (log intensity, higher = more binding, comparable within an allelic series)
- binding signal (PAX4 [10]): 12.7 upbm affinity estimate (log intensity, higher = more binding, comparable within an allelic series)
- binding signal (HOXA2 [4]): 13.8 upbm affinity estimate (log intensity, higher = more binding, comparable within an allelic series)
- binding signal (HOXC10): 11.9 upbm affinity estimate (log intensity, higher = more binding, comparable within an allelic series)
- binding signal (VAX1): 14 upbm affinity estimate (log intensity, higher = more binding, comparable within an allelic series)
- binding signal (PAX4 [11]): 11.4 upbm affinity estimate (log intensity, higher = more binding, comparable within an allelic series)
- binding signal (HOXA2 [6]): 11 upbm affinity estimate (log intensity, higher = more binding, comparable within an allelic series)
- binding signal (HOXA7 [12]): 8.93 upbm affinity estimate (log intensity, higher = more binding, comparable within an allelic series)
- binding signal (HOXA2 [7]): 13.3 upbm affinity estimate (log intensity, higher = more binding, comparable within an allelic series)
- binding signal (HOXB6): 12.4 upbm affinity estimate (log intensity, higher = more binding, comparable within an allelic series)
